A short description of test [1]: NCI Yeast Anticancer Drug Screen. Data for the rad50 strain (AID 155).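 Further: 0% = growth of vehicle-only cultures of the same strain.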 The following applies: S. cerevisiae rad50 strain growth inhibition, active compounds read high; at 50.0 µM unless noted. Summed up: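 Inhibition values express reduced yeast growth in compound-treated cultures relative to vehicle-treated controls.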
Test [2] in a line: NCI Yeast Anticancer Drug Screen. Data for the mec2-1 strain (AID 157). The conditions noted are these: S. cerevisiae mec2-1 strain, active compounds read high; at 50.0 µM unless noted. Summed up: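 Mutant yeast (mec2-1) grown with compound; growth inhibition relative to vehicle control reported.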
Test [3] can be described thus: NCI Yeast Anticancer Drug Screen. Data for the sgs1 mgt1 strain (AID 161).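 Further: 0% = growth of cultures given vehicle only.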 The following applies: S. cerevisiae sgs1 mgt1 strain, active compounds read high; at 50.0 µM unless noted. The gist of the method:
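Compounds are added to genetically altered yeast, and growth is compared with cultures given vehicle alone to give percent inhibition.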

The nature of test [4]: NCI Yeast Anticancer Drug Screen. Data for the cln2 rad14 strain (AID 165).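 Further: 0% = growth equal to vehicle treated cultures.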 The conditions noted are these: S. cerevisiae cln2 rad14 strain, active compounds read high; at 50.0 µM unless noted. The gist of the method:
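Readout is yeast growth inhibition versus vehicle-treated controls, using a strain with cln2 and rad14 alterations exposed to compound.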

Test [5] is described as follows: NCI Yeast Anticancer Drug Screen. Data for the bub3 strain (AID 167). The conditions noted are these: S. cerevisiae bub3 mutant strain, active compounds read high; at 50.0 µM unless noted. Summed up: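 Steps: expose the mutant yeast strain to compound; grow alongside vehicle-treated cultures; measure growth; express inhibition against the vehicle cultures.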
Test [6] is described as follows: NCI Yeast Anticancer Drug Screen. Data for the mlh1 rad18 strain (AID 175). The following applies: S. cerevisiae mlh1 rad18 strain growth inhibition, active compounds read high; at 50.0 µM unless noted. Summed up: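 Genetically defined yeast (DNA repair-deficient) exposed to compounds; growth inhibition determined relative to vehicle.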

“And” between values parts separate entries of the source, which are not always exact repeats. Identical values can stand only once. Compounds without any hit were thinned out: in the full panel of roughly 79,000, 15% have a hit. Unmarked numbers belong to inactive results. The source made the active and inactive calls. No stated cut-off is given here; in the data, active means growth inhibition above about 70%; inactive means the rest.

As for `CN(C)c1cccc2ccccc12`, the growth inhibition in test [1] is -1.25%; in test [2] it was 9.1%; in test [3] it was 20.7%; in test [4], -24.3%; in test [5], 6%; in test [6], 18.9%.
`O=[N+]([O-])/C=C/c1cn(CCCCCCCCCCCCn2cc(/C=C/[N+](=O)[O-])c3ccccc32)c2ccccc12`: the growth inhibition in test [1] was -1.5%; in test [2], -24.6%; in test [3], -3.9%; in test [4] it was 6.45%; in test [5] it was -19.4%; in test [6] it was -13.6%.
With `Nc1nc(NCCO)c(NC=O)c(=O)[nH]1`, the growth inhibition in test [1] is -11.6%; in test [2], 6%; in test [3] it was -2.6%; in test [4], -34.4%; in test [5], -13.8%; in test [6], -1.35%.
`CCCCCCCCN(CCCCCCCC)CC(O)c1ccnc2c(Cl)cc(Cl)cc12` (centres undefined): the growth inhibition in test [1] is 16.5%; in test [2], 15.2%; in test [3] it was 43.2%; in test [4] it was 5.7%; in test [5] it was 4.85%; in test [6], 33.3%.
In the case of `Cc1cnc(N)cn1` (tested in a mixture with another compound), the growth inhibition in test [1] is -0.05%; in test [2], -6%; in test [3] it was 1.1%; in test [4] it was -52.2%; in test [5], 3.4%; in test [6], 8.1%.
Take `CC(C)N1C(=O)NC2C1NC(=O)N2C(C)C` (centres undefined) (tested in a mixture with another compound): the growth inhibition in test [1] was -14.8%; in test [2], -5.2%; in test [3], -1.15%; in test [4], 22.4%; in test [5], -12.8%; in test [6] it was -3.05%.
Take `CN(C)c1ccc(-c2nc(-c3cc4c(ccc5ccccc54)oc3=O)cs2)cc1`: the growth inhibition was 22.1% in test [1]; 15.6% in test [2]; -7.55% in test [3]; 6.4% in test [4]; -19.8% in test [5]; -36% in test [6].
Consider `CCCCOc1ccc(Nc2cc(Cl)ccc2C(=O)O)cn1`, for which the growth inhibition is -29.2% and 48.1% in test [1]; -14.2% and 23.7% in test [2]; -25.6% and 44.4% in test [3]; -12.6% and 37.7% in test [4]; -36.1% and 35% in test [5]; -22.6% and 25.1% in test [6].
Consider `C1CCCC(=NN=C2CCCCCCC2)CCC1`, for which the growth inhibition in test [1] is 29%; in test [2], 21.6%; in test [3] it was 13.4%; in test [4], -16.6%; in test [5], -10.2%; in test [6], 14.7%.
In the case of `O=CC(=O)O`, the growth inhibition in test [1] was 28.1%; in test [2], -19.6%; in test [3] it was 15.7%; in test [4], 13.7%; in test [5], 26.6%; in test [6], 25.7%.
Consider `O=C(Nc1ccc(Cl)cc1)C(Cl)C(Cl)c1ccc(Cl)cc1` (centres undefined), for which the growth inhibition was -15.6% in test [1]; -6.3% in test [2]; -7.65% in test [3]; -22.4% in test [4]; 9.05% in test [5]; -23.1% in test [6].
In the case of `O=C(Cc1ccccc1)NCc1ccco1`, the growth inhibition in test [1] was -3.25%; in test [2], 8.55%; in test [3] it was -11.6%; in test [4] it was -10.9%; in test [5], -7.45%; in test [6] it was 7.3%.
Turning to `CC1=NC(=Cc2cc(Br)cc(Br)c2)C(=O)N1n1c(-c2ccccc2)nc2ccccc2c1=O`, the growth inhibition was -13.2% in test [1]; -15.8% in test [2]; -1.65% in test [3]; 0.95% in test [4]; -24.7% in test [5]; 2.7% in test [6].
`O=[N+]([O-])c1ccc(N(CCO)CCO)cc1`: the growth inhibition in test [1] is 1.05%; in test [2], -12.8%; in test [3], -1.75%; in test [4], 9.25%; in test [5], -6.4%; in test [6] it was -17.1%.
Take `OCCCCC1CCCc2ccccc21` (centres undefined): the growth inhibition is 17.3% in test [1]; 16.1% in test [2]; 3.15% in test [3]; -4.55% in test [4]; -1.85% in test [5]; -3.45% in test [6].
As to `Cc1ccc(C)c(NC(=O)NC(C)(C)C)c1`, the growth inhibition in test [1] was -0.2%; in test [2], -22.4%; in test [3], -2.7%; in test [4], -55.1%; in test [5], -5.65%; in test [6], -4.5%.
On to `CCCCCCC1OC(C)C(C)O1` (centres undefined), for which the growth inhibition is 30.8% in test [1]; 13.7% in test [2]; 23.9% in test [3]; -5.15% in test [4]; -3.95% in test [5]; 15.4% in test [6].
As to `Cc1cc(C)[nH]c(=O)c1`, the growth inhibition was 9.2% in test [1]; 0.75% in test [2]; -2.75% in test [3]; 3.8% in test [4]; 20.1% in test [5]; 4.4% in test [6].
In the case of `CCN(CC)C(=O)Oc1cccc(NC(=O)OC)c1`, the growth inhibition in test [1] is 16%; in test [2] it was 47.2%; in test [3], 29.4%; in test [4] it was 16.1%; in test [5], 49.2%; in test [6], 33.4%.
For the compound `CN(C)c1ccc(NC(=O)C(c2ccccc2)c2ccccc2)cc1`, the growth inhibition in test [1] is 6.8%; in test [2], -14.6%; in test [3], 0.4%; in test [4], -23.8%; in test [5] it was 4.35%; in test [6], -12.9%.
As for `COC1OC2COc3ccccc3OC2C2C1N2C(N)=O` (centres undefined), the growth inhibition in test [1] is 7.4%; in test [2], 0.7%; in test [3] it was 4.5%; in test [4], -6.65%; in test [5] it was -2.85%; in test [6], 3.8%.
`Cc1cc(S(=O)(=O)Nc2n[nH]c(N)n2)c(S)cc1Cl`: the growth inhibition in test [1] is 11.4%; in test [2], 7.45%; in test [3], -6.65%; in test [4], -4.6%; in test [5] it was 1.1%; in test [6], 12.8%.
Turning to `CCc1n[nH]c(=O)n1NC(=O)c1ccccc1C(=O)O`, the growth inhibition in test [1] is 15.8%; in test [2], 11.8%; in test [3] it was 15.2%; in test [4] it was 20.6%; in test [5], 25.9%; in test [6], 16.2%.
On to `CC(=O)N(C(C)=O)c1c(N)n(C)c(=O)[nH]c1=O`, for which the growth inhibition was 12.7% in test [1]; -4.85% in test [2]; 6.6% in test [3]; 14.3% in test [4]; 2.75% in test [5]; 8.5% in test [6].
Turning to `CC(=O)OC(C)COc1ccccc1` (centres undefined), the growth inhibition in test [1] is 23.1% and 5.6%; in test [2], 1.55% and -10.3%; in test [3], 2.05% and -4.55%; in test [4], -31.2% and -6.8%; in test [5], -17.1% and 8.8%; in test [6], 15.6% and 15%.
Turning to `c1ccc(CNc2nn[nH]n2)cc1`, the growth inhibition was 2.65% in test [1]; 5.1% in test [2]; -5.9% in test [3]; -20.6% in test [4]; 4.2% in test [5]; 9% in test [6].
As for `CCCCCC#CC[C@@H](O)[C@@H](O)COCc1ccccc1`, the growth inhibition in test [1] was 17.4%; in test [2] it was 8.6%; in test [3], 32.2%; in test [4] it was 29.2%; in test [5], -20.8%; in test [6] it was 9.9%.
For `OCCc1ccc2ccccc2n1`, the growth inhibition in test [1] is 6.05%; in test [2], 14.2%; in test [3] it was 10.7%; in test [4] it was 6.2%; in test [5], -0.8%; in test [6], 3.5%.
As to `Cc1ccc(N2C(=O)CC(NC3CCCCC3)C2=O)cc1` (centres undefined), the growth inhibition is -6.2% in test [1]; -3% in test [2]; -9.65% in test [3]; -2.2% in test [4]; -5.6% in test [5]; -2.7% in test [6].
For the compound `COC(=O)C1(C)CCCC2(C)C1CCC1(O)C(O)C(C(C)C)=CCC21` (centres undefined), the growth inhibition was 4.3% in test [1]; -2.35% in test [2]; 2.55% in test [3]; -2.25% in test [4]; -1.95% in test [5]; 20.2% in test [6].
With `Cc1ccc(O)c(C=NCCN=Cc2cc(C)ccc2O)c1.[Zn]`, the growth inhibition is -14.4% in test [1]; 8.6% in test [2]; 0.05% in test [3]; -13% in test [4]; -43.1% in test [5]; -32.4% in test [6].
As to `C/C(CCCCCCCCCCCC/C(C)=N\Nc1ccc([N+](=O)[O-])cc1[N+](=O)[O-])=N/Nc1ccc([N+](=O)[O-])cc1[N+](=O)[O-]`, the growth inhibition in test [1] was -15.8%; in test [2] it was 5.25%; in test [3], -3.2%; in test [4], 27.2%; in test [5], 2.3%; in test [6] it was 31.6%.
For `Cc1cc(C)c2c(c1)sc1n[nH]c(=S)n12`, the growth inhibition in test [1] is 14.1%; in test [2], 6.7%; in test [3] it was 9.05%; in test [4], -11.4%; in test [5], -10.8%; in test [6], 3.95%.
As to `CCNC(=O)c1ccc(C(C)C)cc1`, the growth inhibition in test [1] is 8.4%; in test [2], -7.2%; in test [3], 14.2%; in test [4], 4.75%; in test [5], 2.15%; in test [6], 5.75%.
Consider `O=C(O)Cn1c(=O)[nH]c(=O)c2[nH]cnc21`, for which the growth inhibition in test [1] is 4.6%; in test [2] it was -26.4%; in test [3], -0.3%; in test [4], 13.8%; in test [5], -9.2%; in test [6], -12%.
`Cc1cccc(NC(=O)OC/C=C/c2ccccc2)c1`: the growth inhibition is 10.3% in test [1]; 70.5% (active) in test [2]; 53.5% in test [3]; 0.65% in test [4]; 31.4% in test [5]; 4.95% in test [6].
As for `CS(=O)(=O)OCCN(CCOS(C)(=O)=O)c1ccc([N+](=O)[O-])cc1[N+](=O)[O-]`, the growth inhibition was 22.6% in test [1]; -5.8% in test [2]; -0.2% in test [3]; 24.8% in test [4]; -3.95% in test [5]; 13.6% in test [6].
On to `Cc1ccc(S(=O)(=O)CCC#N)cc1`, for which the growth inhibition was 0.25% in test [1]; 8.2% in test [2]; -5.65% in test [3]; -9.35% in test [4]; -8.2% in test [5]; -11.7% in test [6].
Take `O=C(O)CS(=O)c1ccc2c3c(cccc13)C(=O)c1ccccc1-2` (centres undefined): the growth inhibition in test [1] was 14.7%; in test [2], -12.5%; in test [3] it was -38.5%; in test [4], -0.05%; in test [5], -30.8%; in test [6] it was 1.7%.
